Most compounds without a hit are left out; they make up all but 7.7% or so of the library.
Tb PYK inh = blocks Trypanosoma brucei pyruvate kinase; TbPYK enzyme, Kinase-Glo Plus ATP luminescence, 45 min; Potency, µM (highest dose often 76.8 µM), inactives show top-dose activity, negative = inhibition, hits mostly inhibitors; actives 0.12% (n = 410,000); also: potency is read from the fitted curve at half-maximal effect; nearly all actives have a fitted effect of over 50% in size
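Assay buffer: 50 mM TEA pH 7.2, 100 mM KCl, 10 mM MgCl2, 0.05% BSA, 0.01% Tween-20. Pyruvate kinase from T. brucei plus substrate met compound, then ADP (130 uM final). Luminescence was read post 45 min RT.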
Giardia FBPA inh = Giardia lamblia aldolase inhibition; A8B2U2; purified Giardia FBPA; Potency, µM (titrated, usually from 59.6 µM), for inactives: at the top dose activity, negative = inhibition, actives largely listed as inhibitors; actives 0.71% (n = 290,000); AID 2451; also: potency is read from the fitted curve at half-maximal effect; nearly all actives have a fitted effect of over 55% in size
Target sequence (A8B2U2 whole entry, looked up): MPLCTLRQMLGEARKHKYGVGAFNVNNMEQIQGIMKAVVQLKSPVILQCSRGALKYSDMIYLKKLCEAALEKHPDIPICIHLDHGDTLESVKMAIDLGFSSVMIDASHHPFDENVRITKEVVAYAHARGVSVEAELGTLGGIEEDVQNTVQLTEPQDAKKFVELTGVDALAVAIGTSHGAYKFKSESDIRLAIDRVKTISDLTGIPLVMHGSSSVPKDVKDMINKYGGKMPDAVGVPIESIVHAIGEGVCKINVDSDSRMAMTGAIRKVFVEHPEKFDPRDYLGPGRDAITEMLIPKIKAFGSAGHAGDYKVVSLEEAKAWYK
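40 nM FBPA preincubated 10 min at RT with compound (up to 57.5 uM final), then substrate plus GAPDH/TPI/NAD/arsenate coupling and diaphorase/resazurin added. Fluorescence read after 20 min at RT, 525/598 nm.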
RE007 growth inh = less growth of the S. pombe RE007 Vpr strain; S. pombe RE007 Vpr strain, BacTiter-Glo ATP luminescence, 24 h; Potency, µM (titrated, usually from 92.2 µM), without a hit: at the top dose activity change, negative = less growth, hits mostly inhibitors; actives 0.21% (n = 360,000); active = well fitted falling curve with a large enough effect; inconclusive = small, poorly fitted or top-dose-only effect; inactive = no such curve, though single readings can be large or run the other way; also: potency is read from the fitted curve at half-maximal effect; nearly all actives have a fitted effect of over 50% in size
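Fission yeast RE007 carrying one integrated HIV-1 vpr copy, seeded at OD 0.01 in PMG+AL medium with 23 nL pinned compound. Grown 24 h at 30 degrees; viability read by BacTiter-Glo luminescence after 5 min.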
HCMV inh = blocks human cytomegalovirus replication; HFF cells, HCMV-luciferase reporter, 72 h; stronger effect = lower value; activity change, negative = inhibition, % at 57.5 µM; actives 4.5% (n = 410,000); AID 1259415; in the data active = activity change below about -60%; inconclusive = no clear call, values can overlap the other calls; inactive = above about -39%
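Compounds were evaluated in HFFs infected with an HCMV luciferase reporter virus (MOI 1 PFU/cell). Luciferase in lysates collected 72 h post infection served as the replication measure.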
Sm TGR block = blocks Schistosoma mansoni thioredoxin glutathione reductase | purified TGR, DTNB reduction, TNB absorbance 405 nm | Potency, µM (doses to about 114 µM), for the others: top-dose activity change, negative = inhibition, hits mostly inhibitors | Q962Y6 | AID 485364 | actives 3% (n = 360,000); also: potency is read from the fitted curve at half-maximal effect; nearly all actives have a fitted effect of over 60% in size
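Kinetic colorimetric format: TGR-catalysed, NADPH-driven DTNB reduction monitored via TNB absorbance. Enzyme dispensed at 20 nM; compound exposure 15 min at room temperature before reaction start.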
FMDV inh = foot and mouth disease virus antiviral activity; actives 1.2% (n = 410,000); Potency, µM (titrated, usually from 57.9 µM), for the others: top-dose activity change, negative = inhibition, most hits filed as inhibitors; FMDV antiviral cell-based qHTS; calls by dose curve; tested in HEK293T cells; also: read-out not given here; potency is read from the fitted curve at half-maximal effect; nearly all actives have a fitted effect of over 45% in size
* marks the source's active call; other numbers are inactive results; [ ] = dose if it differs, or a comment. Unless noted, calls follow the shape of the dose curve; as a rule, active = well fitted curve in the direction sought with a large enough effect; inconclusive = small, poorly fitted or top-dose-only effect, or another doubt; inactive = no such curve, though single readings can be large; an effect the other way counts as inactive or inconclusive. % is scaled to controls: 0 for no effect and ±100 for the full control effect.

Screening Cc1ccc2oc(=O)c3cnn(CC(=O)N4CCN(c5ccc(F)cc5)CC4)c3c2c1 returned Tb PYK inh 1%, HCMV inh 0, Sm TGR block 1% and FMDV inh -14%.
Cc1cccc(/C=N/n2c(-c3ccco3)n[nH]c2=S)c1 was read as Tb PYK inh inconclusive, Giardia FBPA inh -1%, RE007 growth inh 4%, HCMV inh 15, Sm TGR block -2% and FMDV inh -12%.
O=C(NCc1ccncn1)[C@H]1[C@H](CO)[C@H]2Cn3c(cccc3=O)[C@@H]1N2CC1CC1 was read as HCMV inh 1.
`O=C(NCc1ccccn1)Nc1cc(Cl)ccc1Cl` gave Tb PYK inh 1%, RE007 growth inh 12%, HCMV inh -67*, Sm TGR block -8% and FMDV inh 8%.
`CCOC(=O)c1cc(NC(=O)c2ccccc2)c(=O)n2c1oc1ccccc12` gave Tb PYK inh -12%, Giardia FBPA inh -9%, RE007 growth inh 12%, HCMV inh -71*, Sm TGR block 11% and FMDV inh -11%.
CC(Sc1nc2ccccc2[nH]1)C(=O)Nc1ccccc1F (centres undefined) was read as Tb PYK inh 2%, Giardia FBPA inh -8%, RE007 growth inh -11%, HCMV inh -73*, Sm TGR block 5% and FMDV inh -16%.
Screening O=C(Nc1cccc(C(=O)N2CCN(c3cccc(Cl)c3)CC2)c1)c1nsc2ccccc12 returned Tb PYK inh -2%, HCMV inh 72, Sm TGR block 1% and FMDV inh -15%.
`O=C1CCC[C@H]2[C@@H](Cc3ccccc3)[C@@H](NCC3CCCCC3)CC[C@]23CCCN13` gave HCMV inh 13.
`CN1C2CCC1C(C(=O)Oc1ccccc1)C(c1ccc(Cl)cc1)C2` (centres undefined) gave HCMV inh -77*.
O=C(NCC1CCC2(CCN(Cc3ccccc3O)CC2)O1)C1CCCO1 (centres undefined) was read as FMDV inh -8%.
O=C(/C=C/c1ccc2ccccc2n1)N1CCN(S(=O)(=O)c2ccc(F)cc2)CC1 was read as Tb PYK inh -4%, Giardia FBPA inh -6%, RE007 growth inh 2%, HCMV inh -80*, Sm TGR block 6% and FMDV inh inconclusive.
Screening CC(=O)N1CC(=O)N2[C@@H](CO)[C@H](c3ccc(Br)cc3)[C@@H]2C1 returned HCMV inh -35.
COc1cc(=O)n2c(c1C(=O)NCc1ccsc1)CCN(Cc1nc3ccccc3[nH]1)CC2 was read as FMDV inh -4%.
`Cc1ccccc1-n1c(N)c(C(=O)Nc2ccc(F)cc2)sc1=S` gave Tb PYK inh -6%, Giardia FBPA inh -1%, RE007 growth inh 4%, HCMV inh 0, Sm TGR block -3% and FMDV inh -4%.
For CCCCN(CCCC)CCCNC(=O)c1ccc2nc(N3CCCCC3)sc2c1 the results were Tb PYK inh -9%, HCMV inh 58, Sm TGR block 28µM* and FMDV inh 8%.
`Cc1ccc(-c2nc3sccn3c2Nc2ccccc2C)cc1` gave Tb PYK inh 3%, HCMV inh 23, Sm TGR block -15% and FMDV inh -14%.
Screening COC(=O)c1c(SCC(=O)Nc2cccc(C(F)(F)F)c2)[nH]c2ccccc2c1=O returned Tb PYK inh -1%, HCMV inh 16, Sm TGR block 5% and FMDV inh -19%.
CN1C(=O)/C(=C/c2cc(C(C)(C)C)c(O)c(C(C)(C)C)c2)NC1=S was read as Tb PYK inh 0%, Giardia FBPA inh -7%, RE007 growth inh 3%, HCMV inh 1, Sm TGR block 1µM* and FMDV inh -7%.
Cc1cccc(C(=O)NCC(=O)OCc2cc(=O)n3nc(C)sc3n2)c1 was read as Tb PYK inh 3%, HCMV inh -1, Sm TGR block 1% and FMDV inh -28%.
CS(=O)(=O)N(CC(=O)NCCSCc1ccccc1)c1cc(C(F)(F)F)ccc1Cl was read as Tb PYK inh 1%, HCMV inh -1, Sm TGR block 8% and FMDV inh 16%.
Screening CNC(=O)CN1C(=O)COc2ccc(S(=O)(=O)N3CCCCCC3)cc21 returned Tb PYK inh -13%, RE007 growth inh 20%, HCMV inh -39, Sm TGR block -13% and FMDV inh -2%.
COc1ccccc1CNc1cncnc1 was read as Tb PYK inh -3%, Giardia FBPA inh 9%, RE007 growth inh 9%, HCMV inh 12, Sm TGR block -1% and FMDV inh -5%.
`COC(=O)c1c(N)n(-c2ccc(NC(C)=O)cc2)c2nc3ccccc3nc12` gave Tb PYK inh 2%, Giardia FBPA inh inconclusive, RE007 growth inh -3%, HCMV inh -66*, Sm TGR block 3% and FMDV inh -29%.
CC1CCC/C=C/C(=O)c2c(O)cc(O)cc2CC(=O)O1 (centres undefined) was read as Tb PYK inh -3%, Giardia FBPA inh inconclusive, RE007 growth inh 4%, HCMV inh -105*, Sm TGR block 7.9µM* and FMDV inh 32µM*.
`O=c1cc(CN2CCCCCC2)nc2sccn12` gave Tb PYK inh -2%, Giardia FBPA inh -24%, RE007 growth inh -21%, HCMV inh 7 and FMDV inh -8%.
Screening Cc1c2cnn(CC(=O)N3CCN(c4ccccc4)CC3)c(=O)c2c(C)n1Cc1ccccc1Cl returned Tb PYK inh -9%, HCMV inh 11, Sm TGR block 22% and FMDV inh inconclusive.

Screens from PubChem BioAssay.
